Our source for the z-score and composite z-score values is PubChem BioAssay.

Assay [1] is described as follows: compound effects on lung adenocarcinoma cell viability – A549, calcein-AM fluorescence, 48 h, basal, profiling panel (AID 1162). Note: test concentration not given here. As to conditions: higher = more signal.
Assay [2] in a line: compound effects on differentiated 3T3-L1 adipocyte viability – cell-based, 3T3-L1 adipocytes, calcein-AM fluorescence, 48 h, basal, profiling panel (AID 1163). Note: test concentration not given here. As to conditions: 3T3-L1 adipocytes viability, higher = more signal.
Assay [3] in a line: compound effects on hepatocellular carcinoma cell viability – HepG2, calcein-AM fluorescence, 48 h, basal, profiling panel (AID 1164). Note: test concentration not given here. The following applies: higher = more signal.
A short description of assay [4]: compound effects on multiple myeloma cell viability – MM1S, calcein-AM fluorescence, 48 h, basal, profiling panel (AID 1165).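 Note: viability of MM1S multiple myeloma cells under basal unstimulated conditions; test concentration not given here.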 The following applies: higher = more signal.
Assay [5] is described as follows: calcein-AM signal in unstimulated myeloma cells – cell-based, calcein-AM fluorescence, 48 h, PK04 Diversity Set, profiling panel (AID 1166).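 Note: cells grown under basal conditions without added stimulus; test concentration not given here.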 As to conditions: RPMI8226 myeloma viability, higher = more signal.
Assay [6] in a line: JC-1 mitochondrial signal, unstimulated HepG2 cells – cell-based, JC-1 fluorescence, 24 h, 100 nL compound, profiling panel (AID 1167). Note: test concentration not given here. As to conditions: HepG2 mitochondrial potential, higher = more signal.
A short description of assay [7]: JC-1 mitochondrial signal, unstimulated adipocytes – cell-based, JC-1 fluorescence, 3T3-L1 adipocytes, 24 h, 100 nL compound, profiling panel (AID 1168). Note: test concentration not given here. The following applies: JC-1 mitochondrial fluorescence, higher = more signal, called active from +8 up or from −8 down.
Assay [8] can be described thus: JC-1 mitochondrial signal, unstimulated myeloma cells – cell-based, JC-1 fluorescence, RPMI8226, 24 h, 100 nL compound, profiling panel (AID 1169). Note: test concentration not given here. As to conditions: JC-1 mitochondrial potential fluorescence, higher = more signal.
The nature of assay [9]: JC-1 mitochondrial signal, unstimulated MM1S myeloma – cell-based, JC-1 fluorescence, 24 h, 100 nL compound, profiling panel (AID 1170). Note: test concentration not given here. As to conditions: MM1S mitochondrial potential, higher = more signal.
The nature of assay [10]: resazurin metabolic signal in A549 cells – cell-based, resazurin fluorescence, 24 h, PK04 Diversity Set, profiling panel (AID 1171). Note: test concentration not given here. The following applies: A549 viability, higher = more signal, called active from +8 up or from −8 down. A general note: Alamar Blue is a resazurin reagent that responds to reducing activity.
Assay [11] in a line: resazurin metabolic signal in HepG2 cells – cell-based, resazurin fluorescence, 24 h, PK04 Diversity Set, profiling panel (AID 1172). Note: test concentration not given here. As to conditions: HepG2 viability, higher = more signal.
Assay [12] can be described thus: budding yeast growth changes without added modifier – OD600, strain BY4716, 24 h, basal condition, primary screen (AID 1173). As to conditions: S. cerevisiae BY4716 growth, OD600, 24 h; higher = more signal, called active from +8 up or from −8 down.
Assay [13] can be described thus: viability profiling in MM1S myeloma cells – cell-based, resazurin fluorescence, basal, 24 h, PK04 Diversity Set, profiling panel (AID 1174). Note: test concentration not given here. As to conditions: higher = more signal, called active from +8 up or from −8 down.
The target of assay [14] is Dihydroorotate dehydrogenase (quinone), mitochondrial (Plasmodium falciparum (isolate 3D7)) (UniProt Q08210). Kind of assay: inhibition of P. falciparum DHODH – biochemical, C-terminal His tag, absorbance 600 nm, primary screen (AID 1175).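 Note: recombinant parasite enzyme with a five histidine tag at its C terminus; test concentration not given here.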 As to conditions: PfDHODH enzyme, DCIP absorbance 600 nm; higher = more signal, called active from +8 up or from −8 down.
A short description of assay [15]: inhibition of PAO1 biofilm formation – strain PAO1, LB-PBS medium, absorbance 600 nm, primary screen (AID 1176). Note: test concentration not given here. The following applies: P. aeruginosa PAO1 growth/biofilm, A600, 12 h; higher = more signal.
A short description of assay [16]: growth modulation of vineyard yeast isolate – strain RM11-1a, OD600, basal, 24 h, primary screen (AID 1177).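 Note: cultures grown under basal conditions with no added stressor; test concentration not given here.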 The following applies: S. cerevisiae RM11-1a growth, OD600, 24 h; higher = more signal, called active from +8 up or from −8 down.
Assay [17] can be described thus: growth of efflux-deficient E. coli DRC39 – strain DRC39, OD650, 24 h, E. coli filamentation inducers, primary screen (AID 1178).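 Note: growth measured as culture turbidity by optical density at 650 nm; test concentration not given here.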 As to conditions: E. coli DRC39 acrAB, higher = more signal, called active from +8 up or from −8 down.
The nature of assay [18]: growth of efflux-deficient E. coli DRC39 – strain DRC39, OD650, 48 h, E. coli filamentation inducers, primary screen (AID 1179).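 Note: screen aims at cell division blockers that make cells filament.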 As to conditions: E. coli DRC39 delta-acrAB growth, higher = more signal, called active from +8 up or from −8 down.
Assay [19] is described as follows: viability profiling in RPMI8226 myeloma cells – cell-based, resazurin fluorescence, basal, 24 h, PK04 Diversity Set, profiling panel (AID 1180).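 Note: RPMI8826 multiple myeloma cell line at 5000 cells per well; test concentration not given here.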 The following applies: higher = more signal.
Assay [20] addresses E3 ubiquitin-protein ligase XIAP (Homo sapiens) (UniProt P98170). The assay is described as follows: small molecules binding XIAP protein – biophysical, small-molecule microarray, fluorescence 635 nm, primary screen (AID 1181).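 Note: score merges 667 nm emission and signal to noise over triplicate slides.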 As to conditions: higher = more signal.

Active and inactive are the calls of the source. Unless noted, the rule behind the calls is not given here.

Chain of E3 ubiquitin-protein ligase XIAP (Homo sapiens) (P98170 whole entry, looked up): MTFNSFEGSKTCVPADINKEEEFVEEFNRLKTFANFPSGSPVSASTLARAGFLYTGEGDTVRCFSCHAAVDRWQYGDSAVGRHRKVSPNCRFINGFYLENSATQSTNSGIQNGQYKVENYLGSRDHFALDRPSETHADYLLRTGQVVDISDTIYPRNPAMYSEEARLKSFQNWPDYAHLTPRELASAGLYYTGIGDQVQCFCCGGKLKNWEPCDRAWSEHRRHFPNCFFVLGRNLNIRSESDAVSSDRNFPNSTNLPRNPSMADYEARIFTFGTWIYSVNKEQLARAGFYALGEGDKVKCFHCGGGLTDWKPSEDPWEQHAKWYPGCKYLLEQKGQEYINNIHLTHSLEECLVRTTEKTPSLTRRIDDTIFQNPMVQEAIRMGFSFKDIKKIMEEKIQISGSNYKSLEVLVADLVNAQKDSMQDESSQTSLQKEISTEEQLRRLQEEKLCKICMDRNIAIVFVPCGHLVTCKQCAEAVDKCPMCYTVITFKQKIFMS
Chain of Dihydroorotate dehydrogenase (quinone), mitochondrial (Plasmodium falciparum (isolate 3D7)) (Q08210 whole entry, looked up): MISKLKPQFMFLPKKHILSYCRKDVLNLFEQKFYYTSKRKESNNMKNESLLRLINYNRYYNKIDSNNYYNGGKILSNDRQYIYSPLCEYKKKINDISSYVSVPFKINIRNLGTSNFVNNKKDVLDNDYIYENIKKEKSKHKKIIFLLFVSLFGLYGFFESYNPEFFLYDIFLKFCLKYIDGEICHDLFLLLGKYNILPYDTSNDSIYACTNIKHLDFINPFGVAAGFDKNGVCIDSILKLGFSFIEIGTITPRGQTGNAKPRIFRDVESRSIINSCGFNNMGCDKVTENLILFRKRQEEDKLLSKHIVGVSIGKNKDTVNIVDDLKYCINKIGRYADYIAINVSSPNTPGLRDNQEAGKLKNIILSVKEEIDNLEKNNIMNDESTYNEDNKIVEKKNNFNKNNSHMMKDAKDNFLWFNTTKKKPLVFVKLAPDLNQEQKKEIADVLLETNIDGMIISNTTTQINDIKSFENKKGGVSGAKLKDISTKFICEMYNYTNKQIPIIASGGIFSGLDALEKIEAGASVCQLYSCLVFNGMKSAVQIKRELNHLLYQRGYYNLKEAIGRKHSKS

With `COCCCNC(=O)[C@@]1(c2ccc([N+](=O)[O-])cc2)CC(=O)N(C2CCCCC2)[C@@H]1c1ccc(CO)cc1`, the z-score was 0.286 in [1]; 0.0134 in assay [2]; 0.366 in assay [3]; -0.214 in assay [4]; -0.0968 in [5]; 0.437 in assay [6]. Moreover, the z-score in assay [7] is -0.605 (inactive); in assay [8] it was 0.00327; in assay [9] it was 0.509; in [10], 0.902 (inactive); in assay [11], 0.172; in assay [12], -0.27 (inactive). Further, the z-score is 0.337 (inactive) in assay [13]; 0.814 (inactive) in assay [15]; -0.491 (inactive) in [16]; -0.131 (inactive) in [17]; -0.346 (inactive) in assay [18]; 0.946 in assay [19]. The composite z-score in [14] is -0.0394 (inactive); in assay [20], 0.147.
Regarding `CC1CC/C=C\[C@H]2OC34C=CCN(Cn5nnc6ccccc65)C(=O)[C@H]3N(C(C)CO)C(=O)[C@@H]4C2C(=O)O1` (stereo not given in full), the z-score in [1] is 0.151; in [2] it was -0.14; in assay [3] it was 0.203; in assay [4], 0.835; in assay [5], 0.182; in assay [6], 0.236. In addition, the z-score in assay [7] was -0.087 (inactive); in assay [8], 0.128; in assay [9] it was -0.731; in [10], 0.0113 (inactive); in assay [11] it was 0.142; in [12], -0.0496 (inactive). Besides, the z-score in [13] was 0.035 (inactive); in [15], -0.0837 (inactive); in assay [16], 0.472 (inactive); in [17], 0.756 (inactive); in assay [18], 0.665 (inactive); in [19], 0.0911. The values for the composite z-score in assay [14] and in [20] were 0.853 (inactive) and 0.282, respectively.
For `CCCC=C(CCC)[C@@H](NC(=O)c1ccccc1)c1ccccc1`, the z-score in [1] is -0.956; in [2], -0.551; in [3], 0.46; in [4], -0.0621; in [5], -0.246; in [6], -3.04. The z-score in assay [7] is 0.177 (inactive); in [8], -0.017; in assay [9] it was -1.49; in assay [10] it was 0.215 (inactive); in assay [11], -0.232; in assay [12], 0.752 (inactive). The z-score in assay [13] is -1.01 (inactive); in [15] it was 1.27 (inactive); in assay [16] it was 0.0321 (inactive); in assay [17], 0.164 (inactive); in assay [18], 0.475 (inactive); in [19], 0.0944. Further, the composite z-score in assay [14] was -0.421 (inactive); in [20], 0.086.
As for `C=C(COC)C(=O)CC[C@H](OC(=O)c1ccccc1-c1ccccc1C(=O)O)c1cccc(OCCO)c1`, the z-score in [1] is -0.339; in assay [2], -0.765; in assay [3], -2.08; in assay [4], -1.12; in assay [5] it was -0.28; in assay [6], -2.01. The z-score was 0.414 (inactive) in assay [7]; 0.231 in assay [8]; -0.0895 in assay [9]; -1.46 (inactive) in [10]; -1.06 in assay [11]; -17.1 (active) in assay [12]. For the same compound, the z-score was -0.805 (inactive) in [13]; 1.99 (inactive) in assay [15]; -5.09 (inactive) in assay [16]; -1.27 (inactive) in [17]; -1.04 (inactive) in assay [18]; -0.858 in [19]. Moreover, the composite z-score in assay [14] was -6.66 (inactive); in assay [20], 0.511.
Turning to `O=C1O[C@H](c2ccccc2)[C@H](c2ccccc2)N2[C@H]1[C@@H](C(=O)NC[C@H](O)c1ccccc1)[C@]1(C(=O)Nc3ccc(C#CC4(O)CCCCCC4)cc31)[C@H]2c1ccc(OCCO)cc1`, the z-score in [1] was -1.2; in assay [2] it was 0.694; in assay [3], 0.643; in [4], -1.29; in assay [5], -0.587; in [6], -1.32. For the same compound, the z-score was 1.78 (inactive) in assay [7]; -0.842 in [8]; -0.469 in assay [9]; 0.132 (inactive) in assay [10]; -0.148 in [11]; 0.359 (inactive) in [12]. The z-score in assay [13] is -0.15 (inactive); in assay [15] it was 1.9 (inactive); in assay [16], 1.68 (inactive); in assay [17], 1.66 (inactive); in [18], 0.855 (inactive); in assay [19] it was 0.931. The composite z-score in [14] was -1.82 (inactive); in [20], -0.168.
As for `O=C1OCC=C[C@H]2OC34C=CCN(Cc5ccccc5)C(=O)[C@H]3N(CCO)C(=O)[C@@H]4[C@@H]12` (stereo not given in full), the z-score is 0.125 in assay [1]; 0.474 in assay [2]; -0.885 in assay [3]; 1.12 in [4]; 0.44 in [5]; -0.255 in assay [6]. Besides, the z-score in [7] is 0.367 (inactive); in assay [8], -0.0019; in assay [9], -0.216; in assay [10] it was 0.54 (inactive); in assay [11], 1.21; in assay [12] it was -0.999 (inactive). Besides, the z-score is 1.6 (inactive) in assay [13]; 0.317 (inactive) in assay [15]; -0.77 (inactive) in assay [16]; 0.508 (inactive) in assay [17]; 0.186 (inactive) in assay [18]; 0.894 in assay [19]. The values for the composite z-score in assay [14] and in assay [20] were -0.415 (inactive) and -0.16, respectively.
Turning to `Cc1ccc(N2C(=O)c3ccccc3[C@@H](C(=O)NCC(F)(F)F)[C@@H]2c2ccc(CO)cc2)nc1`, the z-score was 0.312 in assay [1]; 0.603 in assay [2]; 0.471 in assay [3]; 0.0049 in assay [4]; 0.51 in assay [5]; 1.04 in assay [6]. The z-score is 0.884 (inactive) in assay [7]; -0.223 in assay [8]; 0.0421 in [9]; 0.547 (inactive) in assay [10]; 0.129 in assay [11]; -0.789 (inactive) in [12]. The z-score in [13] was 1.21 (inactive); in [15], 0.429 (inactive); in assay [16], -0.872 (inactive); in assay [17], 0.419 (inactive); in assay [18], 0.127 (inactive); in assay [19] it was 0.607. Also, the composite z-score was -0.417 (inactive) in [14] and -0.227 in assay [20].
Take `CCOC(=O)C1=CC[C@@H](c2ccccc2)N(S(=O)(=O)c2ccc(C)cc2)[C@H]1C`: the z-score was -1.54 in assay [1]; -0.956 in assay [2]; -1.21 in assay [3]; -1.6 in assay [4]; -1.77 in assay [5]; 3.96 in assay [6]. Moreover, the z-score in [7] was 0.775 (inactive); in assay [8] it was -0.198; in [9] it was -1.22; in assay [10] it was 0.0723 (inactive); in [11], 0.302; in assay [12], 1.11 (inactive). Besides, the z-score in [13] was -0.209 (inactive); in assay [15], -0.0601 (inactive); in assay [16] it was 1.43 (inactive); in [17], -0.472 (inactive); in assay [18], -0.4 (inactive); in [19] it was -0.875. Besides, the composite z-score in assay [14] is -1.18 (inactive); in assay [20], 0.0512.
Regarding `COC(=O)[C@@]1(Cc2ccc(OC)cc2)[C@H]2c3cc(C(=O)N(C)C)n(Cc4ccc(C)c(F)c4F)c3C[C@H]2CN1C(=O)c1ccccc1`, the z-score was -1.81 in assay [1]; -0.484 in assay [2]; -1.15 in [3]; -1.34 in assay [4]; -1.5 in assay [5]; 0.00937 in assay [6]. Further, the z-score in assay [7] is -0.589 (inactive); in assay [8], 0.817; in assay [9], -1.3; in [10] it was 1.41 (inactive); in [11] it was 0.819; in assay [12], 1.45 (inactive). Besides, the z-score was 0.468 (inactive) in [13]; 0.0944 (inactive) in [15]; 2.26 (inactive) in assay [16]; 0.423 (inactive) in [17]; -0.373 (inactive) in assay [18]; 1.37 in assay [19]. In addition, the composite z-score in assay [14] is 0.164 (inactive); in [20], 0.385.
